Source: PubChem BioAssay
Records with an inconclusive call do not appear. Calls of active or inactive are those of the source.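 Rule for the calls, unless noted: active = viability at or below 30% in both replicate assays; inconclusive = viability at or below 30% in just one of the two assays; inactive = the rest.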

Key:
[1] = reducers of endogenous Her2 protein level, primary screen, SKBR3 breast tumor cells, AlphaScreen, ATP viability (AID 461;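 active = Her2 level under about 52% in both replicate screens, with viability over 70% of control, limit read from the data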;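 for Her2 level: lower value means less Her2 protein in the cells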;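 for viability: percent of carrier control wells set as 100% viability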); conditions: 18-24 h, measured here: SKBR3 viability, ATP luminescence, at 10 µM
[2] = biological target: Receptor tyrosine-protein kinase erbB-2 (Homo sapiens) (UniProt P04626); experiment: as above; conditions: 18-24 h, at 10 µM, stronger effect = lower value
[3] = SK-BR-3 cell growth inhibitors, pilot screen, 24 h, human (AID 572;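 active = viability at or below 10% of carrier control in both of two separate runs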;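 note: compound exposure lasted between 18 and 24 h rather than exactly 24 h; 100% = carrier-treated control wells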); conditions: SK-BR-3 viability, CellTiter-Glo luminescence, at 10 µM, stronger effect = lower value
[4] = HUVEC growth inhibition – cell-based, human, primary screen (AID 575); conditions: HUVEC proliferation, CellTiter-Glo luminescence, 72 h; at 10 µM; stronger effect = lower value;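 note: 100% = median of untreated cell wells with 0.1% DMSO on each plate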
[5] = growth inhibitors of H69AR lung tumor, primary screen, human, duplicate replicates (AID 580;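 active = viability at or under a set limit in both replicates, limit being median viability minus 3 SD, cut at about 48% in these data, passing the limit was not always enough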;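 note: 100% = mean luminescence of untreated wells and 0% = no signal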); conditions: H69AR lung tumor cells viability, ATP luminescence, 72 h; at 10 µM; stronger effect = lower value
[6] = reversal of MRP1-mediated doxorubicin resistance, pilot screen, H69AR cells, doxorubicin co-treatment (AID 601;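 active = viability loss from added drug above about 55%, and viability with drug at most 40%, in both replicates, limit read from the data, passing the limit was not always enough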); conditions: CellTiter-Glo, 72 h, at 10 µM; for differential viability (reversal): stronger effect = higher value
[7] = 384-well plate pilot, post-Golgi transport modulator project, inhibition of yeast transport mutant growth (AID 636; in the data active = inhibition above about 31%); conditions: absorbance 615 nm, about 18 h, stronger effect = higher value
[8] = growth suppression of yeast trafficking mutant, preliminary HTS, modulators of trafficking downstream of Golgi apparatus project, 1536-format plate, OD 615 nm (AID 637; in the data active = inhibition above about 30%); conditions: yeast transport mutant growth, absorbance 615 nm, 18 h; stronger effect = higher value
[9] = OD615 S. cerevisiae growth inhibition, permissive medium, pilot counter-assay, permissive growth control for S. cerevisiae lifespan shortening project (AID 705;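 active = growth inhibition above 25% in both replicates, a cutoff set 3 SD above the mean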); conditions: OD615, 24 h, at 10 µM, stronger effect = higher value
[10] = Restrictive medium S. cerevisiae growth inhibition, OD615, pilot screen of yeast lifespan reduction project, restrictive growth control (AID 706;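 active = growth inhibition above a set limit, 3 SD over mean compound inhibition, in both replicates, cut at about 43% in these data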;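 note: modified DeaD lifespan yeast strain shifted to restrictive glucose medium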); conditions: OD615, 48 h, at 10 µM, stronger effect = higher value
[11] = viability gain of MRP-1-high H69AR cells under doxorubicin, pilot screen, MRP-1 activator project, CellTiter-Glo, duplicate (AID 807;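 active = viability increase at or above a cutoff of the median across tested compounds plus 3 SD, cut at about 8.5% in these data, passing the limit was not always enough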;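 note: compound pretreatment 18-22 h then 72 h combined with doxorubicin; 0% = doxorubicin alone and 100% = vehicle without doxorubicin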); conditions: H69AR viability with doxorubicin, CellTiter-Glo luminescence; at 10 µM; stronger effect = higher value
[12] = growth suppression of beta-catenin knockout HCT116, pilot screen, human colon tumor cells (AID 823;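 active = cell viability at or below a set limit in both duplicate runs, the limit being the all-compound median minus 4 SD, cut at about 23% in these data, passing the limit was not always enough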;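 note: 0% = wells killed by 20 µM Hyamine and 100% = untreated DMSO cell wells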); conditions: CellTiter-Glo, 60 h, at 10 µM, stronger effect = lower value
[13] = growth suppression of PTEN-deleted HCT116, pilot screen, cell-based, HCT116 clonal line, CellTiter-Glo (AID 824;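 active = viability at or below 27.92% in each of two runs, the all-compound median minus 4 SD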;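 note: 0% = 20 µM Hyamine control and 100% = vehicle cell control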); conditions: 60 h, at 10 µM, stronger effect = lower value
[14] = inhibitors of the yeast RAM network, pilot screen, dse1pr::URA3 reporter, 5-FOA selection (AID 869;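 active = inhibition over a set limit, the all-compound mean plus 3 SD, in both replicate runs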;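 note: 0% = DMSO wells with no growth and 100% = 10 µM 1-NA-PP1 with full growth; RAM network block rescues cells from 5-FOA so hits raise OD615 growth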); conditions: S. cerevisiae dse1pr::URA3 5-FOA growth, OD615, 2 d; at 10 µM; stronger effect = higher value; strain carries analog-sensitive mutant Cbk1 kinase
[15] = RAM signaling pathway blockade in yeast – S. cerevisiae, Pdr1DBD-CYC8 efflux-inhibited sensitized strain, primary screen (AID 1298;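 active = RAM network inhibition above 8.4% in each of two replicates, 3 SD over the compound average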;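 note: 0% = DMSO untreated cells without growth and 100% = 10 µM 1-NA-PP1 full growth; higher means more yeast growth rescued from 5-FOA killing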); conditions: S. cerevisiae cbk1-as DSE1-URA3 strain, 5-FOA growth OD615, 2 d; at 50 µM; stronger effect = higher value
[16] = H69AR cells + 2 uM doxorubicin, measured here: viability with 2 uM doxorubicin, stronger effect = lower value
[17] = H69AR cells, compound alone cytotoxicity

Receptor tyrosine-protein kinase erbB-2 (Homo sapiens), sequence (P04626 whole entry, looked up): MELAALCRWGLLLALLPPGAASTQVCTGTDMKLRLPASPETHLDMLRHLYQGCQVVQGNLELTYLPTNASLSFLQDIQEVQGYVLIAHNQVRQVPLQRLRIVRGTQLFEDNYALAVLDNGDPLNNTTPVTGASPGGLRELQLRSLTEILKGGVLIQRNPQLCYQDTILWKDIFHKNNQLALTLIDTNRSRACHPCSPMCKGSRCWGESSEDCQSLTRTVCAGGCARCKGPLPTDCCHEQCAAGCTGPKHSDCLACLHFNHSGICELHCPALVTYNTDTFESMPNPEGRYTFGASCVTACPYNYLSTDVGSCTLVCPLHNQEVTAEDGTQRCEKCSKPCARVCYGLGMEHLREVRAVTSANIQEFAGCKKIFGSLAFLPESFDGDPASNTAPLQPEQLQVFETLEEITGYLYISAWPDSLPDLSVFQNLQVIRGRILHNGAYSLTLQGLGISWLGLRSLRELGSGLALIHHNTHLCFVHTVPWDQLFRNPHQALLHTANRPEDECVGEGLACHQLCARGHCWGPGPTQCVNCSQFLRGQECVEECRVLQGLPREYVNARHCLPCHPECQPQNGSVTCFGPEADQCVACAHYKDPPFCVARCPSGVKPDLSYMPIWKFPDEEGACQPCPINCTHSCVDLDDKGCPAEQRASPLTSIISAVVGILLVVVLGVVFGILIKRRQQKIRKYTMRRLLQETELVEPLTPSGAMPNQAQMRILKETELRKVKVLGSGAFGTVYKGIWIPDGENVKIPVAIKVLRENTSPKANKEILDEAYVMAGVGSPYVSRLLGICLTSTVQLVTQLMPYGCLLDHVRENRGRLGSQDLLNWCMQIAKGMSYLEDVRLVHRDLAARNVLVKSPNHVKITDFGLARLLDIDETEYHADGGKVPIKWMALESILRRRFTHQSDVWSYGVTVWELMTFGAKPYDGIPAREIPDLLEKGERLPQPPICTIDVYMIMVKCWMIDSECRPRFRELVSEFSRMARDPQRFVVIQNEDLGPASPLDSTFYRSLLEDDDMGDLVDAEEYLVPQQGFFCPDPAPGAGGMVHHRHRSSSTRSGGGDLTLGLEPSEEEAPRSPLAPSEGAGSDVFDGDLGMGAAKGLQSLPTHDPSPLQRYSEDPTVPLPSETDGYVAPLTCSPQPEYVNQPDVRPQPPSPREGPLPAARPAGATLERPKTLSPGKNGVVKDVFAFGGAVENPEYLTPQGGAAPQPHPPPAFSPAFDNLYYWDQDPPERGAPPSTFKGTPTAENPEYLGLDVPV

Compound	viability [1]	Her2 level [2]	viability [3]	viability [4]	viability [5]	differential viability (reversal) ([6]; H69AR cells + 2 uM doxorubicin)	viability [6, 16]	viability [6, 17]	inhibition [7]	inhibition [8]	growth inhibition [9]	growth inhibition [10]	viability increase [11]	viability [12]	viability [13]	inhibition [14]	RAM network inhibition [15]
Cc1csc(NC(=O)C(Cc2ccccc2)n2cccc2)n1 (stereo not drawn)	91.5%	87% (inactive)	91.5% (inactive)	101% (inactive)	87.6% (inactive)	5.21% (inactive)	82.4%	87.6%	-3.73% (inactive)	6.56% (inactive)	-13.9% (inactive)	-8.47% (inactive)	-5.96% (inactive)	73.8% (inactive)	73.1% (inactive)	1.32% (inactive)	6.15% (inactive)
CC1=C(C(=O)Nc2ccc(F)cc2)C(c2cccc(C)c2)n2nc(CCCO)nc2N1 (stereo not drawn)	87.5%	91.5% (inactive)	87.5% (inactive)	79% (inactive)	94% (inactive)	1.5% (inactive)	92.5%	94%	-3.73% (inactive)	-2.83% (inactive)	-1.56% (inactive)	-3% (inactive)	-0.66% (inactive)	98.2% (inactive)	100% (inactive)	-0.19% (inactive)	1.3% (inactive)
COc1cccc(C(=O)Nc2cc(C)c3c(=O)oc4ccccc4c3n2)c1	80.5%	62.5% (inactive)	80.5% (inactive)	57.6% (inactive)	81.9% (inactive)	-19.4% (inactive)	101%	81.9%	-6.53% (inactive)	-4.67% (inactive)	-1.54% (inactive)	-1.12% (inactive)	3.07% (inactive)	85.2% (inactive)	81.7% (inactive)	2.74% (inactive)	4.69% (inactive)
Cc1nnc(SCC(=O)NCc2ccccc2)s1	97.5%	110% (inactive)	97.5% (inactive)	81.2% (inactive)	101% (inactive)	1.61% (inactive)	99.3%	101%	-1.43% (inactive)	-2% (inactive)	-11.3% (inactive)	-11.3% (inactive)	-1.46% (inactive)	101% (inactive)	102% (inactive)	0.99% (inactive)	4.69% (inactive)
